Records with an inconclusive call do not appear. Calls of active or inactive are those of the source. Unless noted, calls come from the whole dose curve; as a rule, active = well fitted curve in the direction sought with a large enough effect; inconclusive = small, poorly fitted or top-dose-only effect, or another doubt; inactive = no such curve, though single readings can be large; an effect the other way counts as inactive or inconclusive.
Key:
[1] = P-glycoprotein substrates identified in KB-8-5-11 adenocarcinoma cell line, qHTS therapeutic library screen (AID 1346987); note: nearly all actives have a fitted effect of over 65% in size
In short: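 Compounds are pinned in dose-response onto KB-8-5-11 cells (500 cells/well, colchicine-free medium) and left 72 h at 37 degree C. CellTiter-Glo luminescence then yields AC50 values.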

[2] = test system: Zika virus NS2B-NS3 protease (unlinked complex); assay: Primary screen GU Rhodamine qHTS for Zika virus inhibitors: Unlinked NS2B-NS3 protease assay (AID 1347159); note: % is set by controls: 0 for no effect and ±100 for the full control effect; nearly all actives have a fitted effect of over 60% in size
In short: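 Buffer 10 mM Tris-HCl pH 8.0, 0.01% Tween 20. Unlinked protease 25 nM; compound preincubation 15 min, RT, protected from light. Substrate Rhod110, 1.5 microM; ~15% conversion in 15 min.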

[3] = test system: Zika virus NS2B-NS3 protease (linked construct); assay: Primary screen NINDS Rhodamine qHTS for Zika virus inhibitors (AID 1347160); note: nearly all actives have a fitted effect of over 55% in size; for activity change, negative = inhibition: % is set by controls: 0 for no effect and ±100 for the full control effect
In short: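 Aprotinin served as in-plate control. Conditions: 25 nM linked NS2B-NS3, pH 8.0 Tris buffer, titrated compounds, 15 min preincubation and 15 min reaction with 1.5 microM Rhod110 substrate at room temperature.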

[4] = molecular target: Calcium and integrin-binding protein 1 (Homo sapiens) (UniProt Q99828); assay: Primary qHTS for Identification of Calcium Integrin Binding Protein 1 (CIB1) Competitor (AID 1508620);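 note: GST tagged CIB1 binding a fluorescein labelled alphaIIb integrin peptide tracer; top concentration of the series differs between compounds; % is set by controls: 0 for no effect and ±100 for the full control effect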
In short: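 Fluorescence polarization competition: CIB1-GST (1 uM final) preincubated with compound 15 min at room temperature, then FITC-labeled alphaIIb peptide (100 nM final) added for another 15 min. Polarization read at Ex 480/Em 540.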

[5] = Primary redox qHTS assay for identification of artifact compounds. (AID 1845223);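 note: 0% = DMSO and 100% = reference compound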
In short: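 Redox-cycling detection via DTT (250 uM final) oxidation coupled to Amplex Red (25 uM)/HRP (250 mU/mL) in HBSS. 15 min preincubation plus 30 min after DTT, room temperature. Ex/Em 525/598 nm; 4-parameter Hill fit against DMSO and 10 uM DA3003.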

[6] = test system: CRL-7250; assay: qHTS assay to identify novel small-molecules to repurpose for Merkel cell carcinoma treatment (AID 1296009); details: MCC and control cell lines, CellTiter-Glo viability, 72 h; series mostly up to 92 µM; note: nearly all actives have a fitted effect of over 60% in size
In short: (§1)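 Viability readout: ATP luminescence (CellTiter-Glo) after 72 hr drug exposure at 37 degree celsius. Dose-response format was 8 points for NPC and 11 points for MIPE; data normalized to in-plate controls.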

[7] = test system: CAOV3; assay: Primary qHTS to identify gynecologic anti-cancer compounds using libraries of approved drugs and bioactive compounds (AID 1345084); details: Gynecologic cancer cell panel viability, ATPlite luminescence, 48 h; series mostly up to 57.5 µM; note: % is set by controls: 0 for no effect and ±100 for the full control effect; nearly all actives have a fitted effect of over 55% in size
In short: (§2)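 In this quantitative HTS, cell killing is estimated from loss of ATP-dependent luciferase light. Cells see five compound concentrations over a 48 h exposure.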

[8] = test system: HeLa; assay: as above; details: Gynecologic cancer cell panel viability, ATPlite luminescence, 48 h; series mostly up to 57.5 µM
In short: as §2

[9] = test system: JEG-3; assay: as above; details: Gynecologic cancer cell panel viability, ATPlite luminescence, 48 h; series mostly up to 57.5 µM
In short: as §2

[10] = test system: SKOV3; assay: as above; details: Gynecologic cancer cell panel viability, ATPlite luminescence, 48 h; series mostly up to 57.5 µM
In short: as §2

[11] = Cytotoxicity counterscreen for inhibitors of SARS-CoV-2 cell entry (AID 1645845; calls by dose curve; note: nearly all actives have a fitted effect of over 50% in size)
In short: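 After a 15 min room-temperature ATPLite 1step step, luminescence reflected ATP remaining in HEK293-ACE2 cells exposed to compound for 1 h plus 48 h at 37 C, with percent activity set by cell and no-cell controls.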

[12] = test system: HACAT; assay: qHTS assay to identify novel small-molecules to repurpose for Merkel cell carcinoma treatment (AID 1296009); details: MCC and control cell lines, CellTiter-Glo viability, 72 h; at 44.8 µM (top of the series) unless noted; note: nearly all actives have a fitted effect of over 60% in size
In short: as §1

[13] = molecular target: Cytochrome P450 2C9 (Homo sapiens) (UniProt P11712); assay: Cytochrome P450 family 2 subfamily C member 9 (CYP2C9) small molecule antagonists: luciferase biochemical (cell-free) qHTS assay (AID 1645842; active = well fitted curve in the direction sought with a large enough effect in the repeat runs; an effect the other way counts as inactive or inconclusive; note: nearly all actives have a fitted effect of over 55% in size; note: potency is the fitted concentration of half-maximal effect; for activity change, negative = inhibition: % is set by controls: 0 for no effect and ±100 for the full control effect)
In short: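 P450-Glo CYP2C9 system: proluciferin substrate with enzyme in mix containing 0.4% BSA, 10 min at room temperature, then NADPH regeneration solution added and incubated 1 h at 37C. Detection reagent stopped reaction; luminescence read after 20 min as RLU.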

[14] = P-glycoprotein substrates identified in KB-3-1 adenocarcinoma cell line, qHTS therapeutic library screen (AID 1346986); note: nearly all actives have a fitted effect of over 60% in size
In short: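 72 h cell-killing screen, 500 cells/well, CellTiter-Glo luminescence. Paired lines KB-3-1/KB-8-5-11; P-gp dependence checked by tariquidar co-treatment and HEK-293 MDR-19 versus empty-vector cells.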

[15] = qHTS Assay for Lipid Storage Modulators (AID 1519; calls by dose curve; for activity change, negative = inhibition: % is set by controls: 0 for no effect and ±100 for the full control effect); details: Drosophila S3 cells, BODIPY lipid droplet/cell ratio, laser cytometry, cells loaded with oleic acid
In short: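 Cells seeded at 5,000 per well were treated with compounds over a concentration series and loaded with oleic acid (400 uM, as added). Lipid droplet fluorescence (488 nm excitation, 500-530 nm channel) was read by laser-scanning cytometry and normalized to 20 uM Triacsin C.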

[16] = Primary qHTS to identify inhibitors of SARS-CoV-2 cell entry (AID 1645846; calls by dose curve; note: nearly all actives have a fitted effect of over 45% in size); details: activity change, negative = inhibition: at 57.1 µM (top of the series) unless noted
In short: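 Using luciferase-reporting pseudoviruses carrying Wuhan-Hu-1 spike, the screen tracks entry into stably ACE2-expressing cells over 48 hr. Activity is expressed relative to spike particles versus particles lacking any fusion protein.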

[17] = qHTS drug screen for cell cycle checkpoint inhibitors in PARPi-resistant BRCA-mutant ovarian cancer cell lines. (AID 1963452; calls by dose curve); details: PEO1/OlaR viability, CellTiter-Glo luminescence, 96 h, stronger effect = lower value
In short: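 PEO1, PEO4 and PEO1/OlaR ovarian cancer cells, 600 per well, exposed 96 h at 37C to a dilution series. Viability read by CellTiter-Glo luminescence, normalized to DMSO and empty wells; activity summarized as Z-AUC.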

Cytochrome P450 2C9 (Homo sapiens), sequence (P11712 whole entry, looked up): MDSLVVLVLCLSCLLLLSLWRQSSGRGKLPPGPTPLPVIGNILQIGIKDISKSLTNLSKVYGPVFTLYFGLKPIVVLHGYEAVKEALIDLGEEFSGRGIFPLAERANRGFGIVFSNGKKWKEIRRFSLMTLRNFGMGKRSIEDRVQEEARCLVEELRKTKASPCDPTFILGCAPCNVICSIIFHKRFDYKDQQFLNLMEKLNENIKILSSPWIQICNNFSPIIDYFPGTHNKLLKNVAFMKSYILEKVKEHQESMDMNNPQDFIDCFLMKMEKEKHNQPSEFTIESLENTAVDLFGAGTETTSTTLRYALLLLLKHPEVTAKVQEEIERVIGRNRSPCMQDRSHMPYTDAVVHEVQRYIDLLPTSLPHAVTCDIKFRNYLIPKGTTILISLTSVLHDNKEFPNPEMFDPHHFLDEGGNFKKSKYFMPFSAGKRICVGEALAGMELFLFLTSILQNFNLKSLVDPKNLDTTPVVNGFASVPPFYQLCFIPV
Calcium and integrin-binding protein 1 (Homo sapiens), sequence (Q99828 whole entry, looked up): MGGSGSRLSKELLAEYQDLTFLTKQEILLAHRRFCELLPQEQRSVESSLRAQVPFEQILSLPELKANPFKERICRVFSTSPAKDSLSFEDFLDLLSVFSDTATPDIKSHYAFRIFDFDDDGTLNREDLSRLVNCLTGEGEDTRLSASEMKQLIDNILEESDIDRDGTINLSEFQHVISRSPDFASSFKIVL

C[C@]12CCC(=O)C=C1CC[C@@H]1[C@@H]2[C@@H](O)C[C@]2(C)C(=O)CC[C@@H]12
inactive: Potency [1] | Potency [2] | Potency [3] | Potency [4] | Potency [5] | Potency [6] | Potency [7] | Potency [8] | Potency [9] | Potency [10]

CC(=O)O[C@H]1CC[C@H]2[C@@H]3CC[C@H]4CC(=O)C=C(C)[C@]4(C)[C@H]3CC[C@]12C
inactive: Potency [3] | Potency [4] | Potency [11] | Potency [5] | outcome [12] | Potency [7] | Potency [8] | Potency [9] | Potency [10]

CN1C2CCC1CC(OC(=O)N1Cc3ccccc3NC1=O)C2 (stereo not given)
inactive: Potency [1] | Potency [2] | Potency [3] | Potency [4] | Potency [13] | Potency [5] | Potency [6] | Potency [7] | Potency [8] | Potency [9]

COCC(C(=O)OC1CC2CCC(C1)N2C)c1ccccc1 (stereo not given)
inactive: Potency [14] | Potency [1] | Potency [2] | Potency [3] | Potency [4] | outcome [12] | Potency [7] | Potency [9]

C=CCN1CCC2(C)c3cc(O)ccc3C[C@H]1[C@H]2C
25.8%: max response ([15]; measured here: cell count channel max response)
inactive: activity change, negative = inhibition ([15]; at 57.5 µM (top of the series)) -8.46% | Potency [1] | Potency [2] | Potency [4] | Potency [5] | Potency [7] | Potency [8] | Potency [9] | Potency [10]
17%: max response ([15]; measured here: lipid channel max response)

C=C1[C@@]23C(=O)O[C@H](C)[C@]24O[C@@]2(C(=C)[C@]5(C=CC(=O)OC5(C)C)CC[C@]32C)[C@H](O)[C@@]1(C)OC4=O
inactive: Potency [1] | outcome [12] inactive [at 17.4 µM] | Potency [7] | Potency [8] | Potency [9] | Potency [10]

COc1ccc2c3c4n(c2c1)[C@@H](C=C(C)C)OOC(C)(C)C[C@@H]4N1C(=O)[C@@H]2CCCN2C(=O)[C@]1(O)[C@H]3OCC=C(C)C
inactive: Potency [2] | Potency [3] | Potency [4] | Potency [5] | Potency [6] | Potency [7] | Potency [8] | Potency [9] | Potency [10]

CCC(C)(O)C1(C(=O)O)COC(=O)C1 (stereo not given)
inactive: Potency [14] | Potency [1] | Potency [3] | Potency [4] | outcome [12] inactive [at 92 µM] | Potency [7] | Potency [8] | Potency [9] | Potency [10]

COc1ccc(CN(C(=O)[C@@H](N)Cc2c(C)cc(C(N)=O)cc2C)[C@@H](C)c2ncc(-c3ccccc3)[nH]2)cc1C(=O)O
-25.7%: activity change, negative = inhibition [16]
inactive: Potency [1] | Potency [2] | Potency [3] | Potency [4] | Potency [11] | Potency [7] | Potency [8] | Potency [9] | Potency [10]

CS[C@]1(CO)C(=O)N2[C@H]3C(=CC=C[C@@H]3O)C[C@@]2(SC)C(=O)N1C
inactive: Potency [14] | Potency [1] | Potency [6] | Potency [8] | Potency [9] | Potency [10]

C=CC(C)(C)c1[nH]c2c(CC=C(C)C)cc(CC=C(C)C)cc2c1C[C@@H]1NC(=O)[C@H](C)NC1=O
inactive: Potency [14] | Potency [1] | Potency [2] | Potency [3] | Potency [4] | Potency [5] | Potency [7] | Potency [8] | Potency [9] | Potency [10]

Cc1c(N2C(=O)[C@@H]3[C@H](O)CCN3C2=O)ccc(C#N)c1Cl
inactive: Potency [1] | Potency [2] | Potency [3] | Potency [4] | Potency [5] | outcome [12] | Potency [7] | Potency [8] | Potency [9]

CC1=CC2/C=C(\C)CCCC(O)/C=C/C(=O)OC23C(=O)NC(CC(C)C)C3C1C (stereo not given)
inactive: Potency [14] | Potency [1] | Potency [2] | Potency [3] | Potency [4] | Potency [6] | Potency [7] | Potency [8] | Potency [9] | Potency [10]

CC(=O)N1N=C(c2ccc(N)cc2)c2cc3c(cc2C[C@H]1C)OCO3
0.452: Z-AUC ([17]; measured here: PEO1 parental Z-AUC)
inactive: Potency [1] | Potency [2] | Potency [3] | Potency [4] | Potency [11] | Z-AUC [17] 0.45 | Potency [7] | Potency [8] | Potency [9] | Potency [10]
active: Potency [13] 12 µM
-4.19%: activity change, negative = inhibition [16]
0.412: Z-AUC ([17]; measured here: PEO4 Z-AUC)

CC1=CC2(O)/C=C/C(C)(O)C(O)C(O)/C=C/C(=O)OC23C(=O)NC(CC(C)C)C3C1C (stereo not given)
inactive: Potency [14] | Potency [1] | Potency [2] | Potency [4] | Potency [5] | outcome [12] inactive [at 17.4 µM] | Potency [8] | Potency [9] | Potency [10]

CC1(C)C(=O)N(c2ccc(C#N)c(C(F)(F)F)c2)C(=O)N1CCCCO
inactive: Potency [1] | Potency [2] | Potency [3] | Potency [4] | Potency [5] | Potency [7] | Potency [8] | Potency [9] | Potency [10]
active: Potency [13] 10.7 µM
